According to PubChem BioAssay (EPA / NIEHS):
Several values for one entry are separate records, joined by “and”; a condition that tells them apart may be missing. Equal values may be shown once. Inconclusive results are not listed. A structure can be active in one record and inactive in another. Activity calls are given as the source filed them. The calls were made as follows, unless noted: active = hit-call score of the fitted dose curve at least 0.9, where 1 is the maximum; inconclusive = response in the unintended direction; inactive = score below 0.9.

Assays:
[1] = tested on: Sodium/Iodide Symporter (NIS), SLC5A5 (gene 6528); experiment: CPHEA_Stoker_NIS_Inhibition_RAIU: CPHEA's Radioactive Iodide Uptake (RAIU) Assay for Sodium/Iodide Symporter (NIS) Inhibition, Stoker and Laws Labs (AID 2283841)
How it was run: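 HEK293T cells stably expressing human NIS (hNIS-HEK293T-EPA) were exposed to test chemicals at 0.001–100uM (0.5% final DMSO) with 125I at a final 329pM in HBSS/10mM HEPES pH 7.4. After 2 hours at room temperature and ice-cold washes, intracellular 125I was counted as CPM and normalized to DMSO wells.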

[2] = CPHEA_Stoker_NIS_Cytotoxicity: Cytotoxicity Assessment for CPHEA's Radioactive Iodide Uptake (RAIU) Assay for Sodium/Iodide Symporter (NIS) Inhibition, Stoker and Laws Labs (AID 2283897);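 as to AC50: active means loss of ATP signal versus DMSO meaning cytotoxicity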
How it was run: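 hNIS-HEK293T-EPA human kidney cells were exposed for 2 hours at room temperature to test chemicals (0.001–100uM, 0.5% final DMSO) in HEPES-buffered HBSS, pH 7.4. Viability was read as ATP content by luciferase bioluminescence, loss of signal versus DMSO.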

[3] = ATG_M_19_XSP2: Attagene TRANS-FACTORIAL Multi-Species (XSP2) HepG2 Assay for M32 Transcription Factor (Internal Marker) (AID 2283822)
How it was run: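 Internal background marker in a multi-species nuclear receptor TRANS panel: transfected HepG2 cells exposed 24 h, with 3 nM 6-alpha-fluorotestosterone and 1.5 nM norgestrel present. Readout is RT-PCR of reporter transcripts resolved by capillary electrophoresis, gain-of-signal versus DMSO.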

[4] = tested on: zebrafish Estrogen Receptor (ER2b), gene 317733; experiment: ATG_zfER2b_XSP2: Attagene TRANS-FACTORIAL Multi-Species (XSP2) HepG2 Assay for zebrafish Estrogen Receptor (ER2b) (AID 2283823);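 also: fitted upward as reporter gain over DMSO so potency reflects activation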
How it was run: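 Cells used were HepG2, transiently transfected with chimeric nuclear receptor-Gal4 reporter units. After 24 h of chemical treatment, reporter transcripts were amplified by RT-PCR, labelled and sized by capillary electrophoresis, with induction analysed relative to DMSO.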

[5] = ATG_M_32_XSP2: Attagene TRANS-FACTORIAL Multi-Species (XSP2) HepG2 Assay for M19 Transcription Factor (Internal Marker) (AID 2283826)
How it was run: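 Transfected HepG2 (multiplexed GAL4-UAS reporters), 24 h chemical exposure, 3 nM 6-alpha-fluorotestosterone + 1.5 nM norgestrel added. RNA → oligo(dT) RT → PCR → 6-FAM primer extension → HpaI cut → CE. Fitted upward vs DMSO.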

[6] = tested on: frog Estrogen Receptor (ER2), gene 100174814; experiment: ATG_frER2_XSP2: Attagene TRANS-FACTORIAL Multi-Species (XSP2) HepG2 Assay for frog Estrogen Receptor (ER2) (AID 2283828)
How it was run: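 HepG2 cells transiently transfected with multiplexed GAL4-UAS reporter units expressing chimeric frog ER2–Gal4 protein; reporter mRNA measured 24 h after chemical dosing by RT-PCR, fluorescent labeling and capillary electrophoresis. Gain-of-signal fitted relative to DMSO baseline.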

[7] = target: Peroxisome proliferator-activated receptor gamma (Homo sapiens) (UniProt P37231); experiment: ATG_hPPARg_XSP2: Attagene TRANS-FACTORIAL Multi-Species (XSP2) HepG2 Assay for human Peroxisome Proliferator-activated Receptor gamma (PPARg) (AID 2283829);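 also: actives raise reporter mRNA above DMSO so AC50 reflects PPARg activation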
Sequence of Peroxisome proliferator-activated receptor gamma (Homo sapiens) (P37231 whole entry, looked up, the tested form may be a part): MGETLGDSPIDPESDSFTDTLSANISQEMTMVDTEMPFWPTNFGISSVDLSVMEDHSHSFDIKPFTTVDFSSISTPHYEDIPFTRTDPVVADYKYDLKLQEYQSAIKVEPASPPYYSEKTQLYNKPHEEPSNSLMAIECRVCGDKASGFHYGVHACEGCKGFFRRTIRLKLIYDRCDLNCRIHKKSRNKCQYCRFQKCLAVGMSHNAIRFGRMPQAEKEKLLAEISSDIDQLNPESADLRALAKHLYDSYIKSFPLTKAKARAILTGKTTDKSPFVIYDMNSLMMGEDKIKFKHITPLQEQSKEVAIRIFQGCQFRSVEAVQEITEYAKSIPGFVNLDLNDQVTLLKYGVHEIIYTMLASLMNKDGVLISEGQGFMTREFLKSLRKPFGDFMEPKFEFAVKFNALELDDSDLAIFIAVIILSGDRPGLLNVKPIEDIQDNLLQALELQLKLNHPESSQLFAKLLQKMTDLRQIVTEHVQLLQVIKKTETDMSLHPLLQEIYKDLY
How it was run: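 After transfecting HepG2 with GAL4-UAS reporter constructs, cells are dosed for 24 h; total RNA is reverse-transcribed, PCR-amplified, FAM-labeled, HpaI-digested and resolved by capillary electrophoresis. Activity is measured as mRNA induction relative to DMSO.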

[8] = target: mouse Peroxisome Proliferator-activated Receptor gamma (PPARg), Pparg (gene 19016) (UniProt P37238); experiment: ATG_mPPARg_XSP2: Attagene TRANS-FACTORIAL Multi-Species (XSP2) HepG2 Assay for mouse Peroxisome Proliferator-activated Receptor gamma (PPARg) (AID 2283830);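 also: hits are gains in reporter mRNA above DMSO so AC50 marks activation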
Sequence of mouse Peroxisome Proliferator-activated Receptor gamma (PPARg), Pparg (gene 19016) (P37238 whole entry, looked up, the tested form may be a part): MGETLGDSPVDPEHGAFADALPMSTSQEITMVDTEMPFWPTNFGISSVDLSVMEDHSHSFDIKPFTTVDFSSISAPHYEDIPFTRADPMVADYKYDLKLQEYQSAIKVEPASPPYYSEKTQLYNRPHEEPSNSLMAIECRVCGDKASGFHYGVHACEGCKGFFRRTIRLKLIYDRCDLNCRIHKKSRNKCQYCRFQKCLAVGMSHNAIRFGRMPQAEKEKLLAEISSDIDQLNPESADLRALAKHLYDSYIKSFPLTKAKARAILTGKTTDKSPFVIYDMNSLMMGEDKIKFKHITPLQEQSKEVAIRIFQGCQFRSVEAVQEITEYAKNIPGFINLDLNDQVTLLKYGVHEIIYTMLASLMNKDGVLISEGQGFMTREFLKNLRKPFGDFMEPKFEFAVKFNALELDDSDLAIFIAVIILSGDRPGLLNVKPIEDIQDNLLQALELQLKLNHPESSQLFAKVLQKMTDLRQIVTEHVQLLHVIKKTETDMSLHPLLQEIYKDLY
How it was run: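 HepG2 cells transiently transfected with GAL4-UAS reporter units for chimeric NR-Gal4 proteins including mouse PPARg, exposed 24 h; medium contained 3 nM 6-alpha-fluorotestosterone and 1.5 nM norgestrel. Reporter mRNA quantified by RT-PCR, HpaI digestion and capillary electrophoresis, vs DMSO.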

[9] = target: zebrafish Thyroid Hormone Receptor beta (TRb), thrb (gene 30607) (UniProt Q9PVE4); experiment: ATG_zfTRb_XSP2: Attagene TRANS-FACTORIAL Multi-Species (XSP1) HepG2 Assay for zebrafish Thyroid Hormone Receptor beta (TRb) (AID 2283836)
Sequence of zebrafish Thyroid Hormone Receptor beta (TRb), thrb (gene 30607) (Q9PVE4 whole entry, looked up, the tested form may be a part): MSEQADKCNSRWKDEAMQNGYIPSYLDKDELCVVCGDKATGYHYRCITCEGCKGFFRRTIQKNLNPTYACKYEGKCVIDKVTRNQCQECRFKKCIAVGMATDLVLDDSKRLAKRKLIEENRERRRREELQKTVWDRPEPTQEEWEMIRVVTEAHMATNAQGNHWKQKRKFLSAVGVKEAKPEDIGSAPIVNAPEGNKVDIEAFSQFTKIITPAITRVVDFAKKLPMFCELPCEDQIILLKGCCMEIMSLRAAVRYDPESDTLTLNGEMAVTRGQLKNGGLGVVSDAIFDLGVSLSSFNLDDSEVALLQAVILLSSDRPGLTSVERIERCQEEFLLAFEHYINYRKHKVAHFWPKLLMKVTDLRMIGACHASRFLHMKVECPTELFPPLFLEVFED
How it was run: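 HepG2 cells transiently transfected with multiplexed GAL4-UAS reporter units expressing chimeric NR-Gal4 proteins; read 24 h after dosing. Reporter mRNA quantified by RT-PCR, 6-FAM labelling, HpaI digest and capillary electrophoresis; gain of signal fitted relative to DMSO.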

[10] = target: human Thyroid hormone Receptor beta (TRb), THRB (gene 7068) (UniProt P10828); experiment: ATG_hTRb_XSP2: Attagene TRANS-FACTORIAL Multi-Species (XSP2) HepG2 Assay for human Thyroid hormone Receptor beta (TRb) (AID 2283840);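 also: actives raise reporter mRNA so potency reflects agonist-like gain of signal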
Sequence of human Thyroid hormone Receptor beta (TRb), THRB (gene 7068) (P10828 whole entry, looked up, the tested form may be a part): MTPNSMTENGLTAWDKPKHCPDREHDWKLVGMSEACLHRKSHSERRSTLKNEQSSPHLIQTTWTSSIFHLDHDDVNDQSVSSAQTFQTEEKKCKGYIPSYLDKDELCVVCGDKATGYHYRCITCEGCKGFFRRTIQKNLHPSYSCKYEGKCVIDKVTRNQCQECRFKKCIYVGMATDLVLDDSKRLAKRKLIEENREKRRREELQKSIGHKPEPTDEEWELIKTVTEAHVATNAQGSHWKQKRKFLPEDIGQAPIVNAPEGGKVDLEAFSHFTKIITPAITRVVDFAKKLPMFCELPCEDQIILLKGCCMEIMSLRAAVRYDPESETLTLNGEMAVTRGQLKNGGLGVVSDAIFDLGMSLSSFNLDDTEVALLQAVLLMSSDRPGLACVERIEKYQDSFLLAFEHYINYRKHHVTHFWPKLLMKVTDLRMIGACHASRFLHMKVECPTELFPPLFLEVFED
How it was run: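 Transient transfection of human HepG2 with multi-species NR-Gal4/GAL4-UAS reporter constructs; 24 h compound treatment; RNA isolation, reverse transcription, PCR and HpaI digest; capillary electrophoresis of labeled fragments; activity fitted upward versus DMSO.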

[11] = tested on: frog Estrogen Receptor (ER), gene 398734; experiment: ATG_frER1_XSP2: Attagene TRANS-FACTORIAL Multi-Species (XSP2) HepG2 Assay for frog Estrogen Receptor (ER) (AID 2283821);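 also: hits raise reporter mRNA above DMSO baseline so potency means agonist or activator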
How it was run: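 HepG2 cells transiently transfected with GAL4-UAS reporter units expressing a chimeric frog ER-Gal4 protein; 24 h exposure. Reporter mRNA quantified by RT-PCR, fluorescent labelling and capillary electrophoresis; gain of signal fitted against DMSO baseline.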

[12] = target: Estrogen receptor (Homo sapiens) (UniProt P03372); experiment: ATG_hERa_XSP2: Attagene TRANS-FACTORIAL Multi-Species (XSP2) HepG2 Assay for human Estrogen Receptor (ERa) (AID 2283827)
Sequence of Estrogen receptor (Homo sapiens) (P03372 whole entry, looked up, the tested form may be a part): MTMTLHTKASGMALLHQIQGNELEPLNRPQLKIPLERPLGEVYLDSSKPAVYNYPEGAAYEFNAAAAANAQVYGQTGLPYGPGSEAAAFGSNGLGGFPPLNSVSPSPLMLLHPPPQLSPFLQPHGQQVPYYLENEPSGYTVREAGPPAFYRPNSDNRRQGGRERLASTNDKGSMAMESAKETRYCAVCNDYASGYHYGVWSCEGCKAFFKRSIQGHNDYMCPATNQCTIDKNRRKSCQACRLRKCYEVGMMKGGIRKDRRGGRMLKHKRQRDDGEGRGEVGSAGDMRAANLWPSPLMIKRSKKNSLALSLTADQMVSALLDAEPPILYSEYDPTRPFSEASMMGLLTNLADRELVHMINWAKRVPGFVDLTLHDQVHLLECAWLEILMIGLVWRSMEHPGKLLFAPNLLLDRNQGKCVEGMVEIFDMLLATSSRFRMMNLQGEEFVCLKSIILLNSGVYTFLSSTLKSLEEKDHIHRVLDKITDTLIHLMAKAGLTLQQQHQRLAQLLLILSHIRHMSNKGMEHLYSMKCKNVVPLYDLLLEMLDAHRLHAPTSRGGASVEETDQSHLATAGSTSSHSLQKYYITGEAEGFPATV
How it was run: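 HepG2 cells transiently transfected with multiplexed GAL4-UAS reporters driven by chimeric receptor-Gal4 proteins, dosed 24 h with 3 nM 6-alpha-fluorotestosterone and 1.5 nM norgestrel present. Reporter mRNA by RT-PCR and capillary electrophoresis; gain-of-signal fit versus DMSO.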

[13] = target: zebrafish Thyroid Hormone Receptor alpha (TRa), thraa (gene 30670) (UniProt Q98867); experiment: ATG_zfTRa_XSP2: Attagene TRANS-FACTORIAL Multi-Species (XSP1) HepG2 Assay for zebrafish Thyroid Hormone Receptor alpha (TRa) (AID 2283832);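 also: actives raise zebrafish TRa-Gal4 reporter transcript above DMSO baseline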
Sequence of zebrafish Thyroid Hormone Receptor alpha (TRa), thraa (gene 30670) (Q98867 whole entry, looked up, the tested form may be a part): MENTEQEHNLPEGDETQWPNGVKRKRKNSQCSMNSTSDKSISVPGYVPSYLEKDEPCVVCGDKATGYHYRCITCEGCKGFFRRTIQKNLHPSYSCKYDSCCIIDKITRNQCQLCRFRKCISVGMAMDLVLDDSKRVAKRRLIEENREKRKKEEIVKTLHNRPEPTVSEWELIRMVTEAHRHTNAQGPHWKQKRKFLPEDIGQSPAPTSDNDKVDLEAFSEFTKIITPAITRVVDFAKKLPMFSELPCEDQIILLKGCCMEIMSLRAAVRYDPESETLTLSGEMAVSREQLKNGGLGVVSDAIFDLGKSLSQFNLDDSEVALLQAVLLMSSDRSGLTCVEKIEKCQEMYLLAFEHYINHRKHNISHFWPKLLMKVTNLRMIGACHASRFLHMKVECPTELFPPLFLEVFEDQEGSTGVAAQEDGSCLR
How it was run: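 HepG2 cells transiently transfected with multiplexed GAL4-UAS reporter units expressing chimeric NR-Gal4 proteins; 24 h after dosing, reporter mRNA measured by RT-PCR, FAM labelling, HpaI digestion and capillary electrophoresis; gain of signal versus DMSO baseline.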

[14] = tested on: zebrafish Peroxisome Proliferator-activated Receptor gamma (PPARg), gene 557037; experiment: ATG_zfPPARg_XSP2: Attagene TRANS-FACTORIAL Multi-Species (XSP2) HepG2 Assay for zebrafish Peroxisome Proliferator-activated Receptor gamma (PPARg) (AID 2283833);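 also: actives increase reporter signal over DMSO so AC50 reflects activation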
How it was run: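 Multi-species TRANS format in HepG2, 24 h dosing; medium also contained 3 nM 6-alpha-fluorotestosterone and 1.5 nM norgestrel to stimulate androgen receptor. Zebrafish PPARg-GAL4 induced reporter mRNA was measured by RT-PCR/capillary electrophoresis.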

[15] = tested on: turtle Thyroid Hormone Receptor, alpha (TRa), gene 101949057; experiment: ATG_trTRa_XSP2: Attagene TRANS-FACTORIAL Multi-Species (XSP1) HepG2 Assay for turtle Thyroid Hormone Receptor, alpha (TRa) (AID 2283834);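 also: hits raise reporter mRNA over the DMSO baseline so AC50 marks activators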
How it was run: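 Transfection of HepG2 with multiple reporter transcription units, then chemical dosing for 24 h. Total RNA was reverse-transcribed, reporter sequences PCR-amplified and FAM-labelled, then sized by capillary electrophoresis. DMSO served as baseline.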

[16] = ATG_XTT_Cytotoxicity_XSP2: Cytotoxicity Assessment in the Attagene TRANS-FACTORIAL Multi-Species (XSP2) HepG2 Assay (AID 2283837)
How it was run: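 HepG2 cells, transiently transfected with multiple reporter constructs, exposed to chemical for 24 h. Cell number assessed with XTT fluorescence read-out; loss of signal fitted relative to DMSO.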

[17] = target: human Thyroid hormone Receptor alpha (TRa), THRA (gene 7067) (UniProt P10827); experiment: ATG_hTRa_XSP2: Attagene TRANS-FACTORIAL Multi-Species (XSP2) HepG2 Assay for human Thyroid hormone Receptor alpha (TRa) (AID 2283838)
Sequence of human Thyroid hormone Receptor alpha (TRa), THRA (gene 7067) (P10827 whole entry, looked up, the tested form may be a part): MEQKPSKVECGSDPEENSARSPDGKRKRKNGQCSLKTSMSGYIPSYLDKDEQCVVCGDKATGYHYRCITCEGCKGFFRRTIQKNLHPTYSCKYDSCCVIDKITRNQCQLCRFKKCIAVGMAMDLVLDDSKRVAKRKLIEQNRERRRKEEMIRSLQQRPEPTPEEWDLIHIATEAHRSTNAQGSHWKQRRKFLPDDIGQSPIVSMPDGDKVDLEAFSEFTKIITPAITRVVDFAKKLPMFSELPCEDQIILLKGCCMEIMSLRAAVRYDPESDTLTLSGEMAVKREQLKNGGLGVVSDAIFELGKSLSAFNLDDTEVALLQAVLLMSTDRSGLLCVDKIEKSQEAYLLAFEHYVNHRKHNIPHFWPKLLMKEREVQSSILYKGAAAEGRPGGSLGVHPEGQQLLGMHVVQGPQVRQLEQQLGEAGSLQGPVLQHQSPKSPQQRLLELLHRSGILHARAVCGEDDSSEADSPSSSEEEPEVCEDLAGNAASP
How it was run: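 HepG2 cells transiently transfected with multiplexed GAL4-UAS reporter units and exogenous NR-GAL4 chimeras; 24 h chemical exposure with 3 nM 6-alpha-fluorotestosterone and 1.5 nM norgestrel present. Reporter mRNA measured by RT-PCR, FAM labelling, HpaI digestion, capillary electrophoresis; gain-of-signal versus DMSO.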

[18] = target: frog Thyroid hormone Receptor alpha (TRa), thra-a (gene 397942) (UniProt P15204); experiment: ATG_frTRa_XSP2: Attagene TRANS-FACTORIAL Multi-Species (XSP2) HepG2 Assay for frog Thyroid hormone Receptor alpha (TRa) (AID 2283839)
Sequence of frog Thyroid hormone Receptor alpha (TRa), thra-a (gene 397942) (P15204 whole entry, looked up, the tested form may be a part): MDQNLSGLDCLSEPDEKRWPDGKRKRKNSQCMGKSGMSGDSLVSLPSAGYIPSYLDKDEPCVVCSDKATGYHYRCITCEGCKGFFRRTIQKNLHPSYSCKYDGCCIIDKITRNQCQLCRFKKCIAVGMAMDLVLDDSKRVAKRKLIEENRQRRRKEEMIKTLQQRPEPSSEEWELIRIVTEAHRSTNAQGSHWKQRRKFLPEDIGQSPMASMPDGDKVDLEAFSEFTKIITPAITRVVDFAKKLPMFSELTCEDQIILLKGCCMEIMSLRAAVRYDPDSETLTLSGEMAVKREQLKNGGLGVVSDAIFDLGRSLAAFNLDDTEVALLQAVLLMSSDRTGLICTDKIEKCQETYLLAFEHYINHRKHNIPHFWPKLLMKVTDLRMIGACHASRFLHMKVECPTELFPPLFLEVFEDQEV
How it was run: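 Transfect HepG2 with multiple reporter units (GAL4-UAS), dose chemical, incubate 24 h. Isolate RNA, reverse-transcribe, PCR-amplify reporter, label with 6-FAM by primer extension, digest with HpaI, run capillary electrophoresis; induction scored against DMSO.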

[19] = ATG_M_61_XSP2: Attagene TRANS-FACTORIAL Multi-Species (XSP2) HepG2 Assay for M61 Transcription Factor (Internal Marker) (AID 2283835; active = hit-call score of the fitted dose curve at least 0.9, where 1 is the maximum; inactive = score below 0.9;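 also: active means a rise in signal above the DMSO baseline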)
How it was run: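 HepG2 cells transiently transfected with multiple GAL4-UAS reporter units; reporter mRNA measured 24 h after dosing by RT-PCR, fluorescent labelling and capillary electrophoresis. Medium contained 3 nM 6-alpha-fluorotestosterone and 1.5 nM norgestrel; internal marker, DMSO baseline.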

ClC1C(Cl)C(Cl)C(Cl)C(Cl)C1Cl (centres undefined)
outcome [1]: inactive
outcome [2]: inactive

CC1(c2ccc(Oc3ccccc3)cc2)OC(=O)N(Nc2ccccc2)C1=O (centres undefined)
outcome [1]: inactive
AC50 [2]: 5.4 µM (active)

CCOCN(C(=O)CCl)c1c(C)cccc1CC
outcome [3]: inactive
AC50 [4]: 100 µM (active)
outcome [5]: inactive
outcome [6]: inactive
AC50 [7]: 1.01 µM (active)
AC50 [8]: 2.14 µM (active)
outcome [9]: inactive
outcome [10]: inactive

CC[C@H](C)[C@H]1O[C@]2(C=C[C@@H]1C)C[C@@H]1C[C@@H](C/C=C(\C)[C@@H](O[C@H]3C[C@H](OC)[C@@H](O[C@H]4C[C@H](OC)[C@@H](O)[C@H](C)O4)[C@H](C)O3)[C@@H](C)/C=C/C=C3\CO[C@@H]4[C@H](O)C(C)=C[C@@H](C(=O)O1)[C@]34O)O2 (tested in a mixture with another compound)
outcome [1]: inactive
outcome [2]: inactive

COc1nn(CSP(=S)(OC)OC)c(=O)s1
outcome [1]: inactive
outcome [2]: inactive

O=C(Nc1ccccc1)Nc1cnns1
outcome [1]: inactive

CCC(C)(NC(=O)c1cc(Cl)c(C)c(Cl)c1)C(=O)CCl (centres undefined)
AC50 [1]: 31.4 µM (active)
outcome [2]: inactive

COP(=S)(OC)Oc1ccc([N+](=O)[O-])cc1
outcome [11]: inactive
outcome [3]: inactive
AC50 [4]: 39.3 µM (active)
outcome [4]: inactive
AC50 [12]: 31.1 µM (active) and 40.7 µM (active)
AC50 [6]: 100 µM (active) and 36.9 µM (active)
AC50 [7]: 27.7 µM (active)
outcome [7]: inactive
AC50 [8]: 27 µM (active)
outcome [8]: inactive
outcome [13]: inactive
outcome [14]: inactive
outcome [15]: inactive
outcome [9]: inactive
outcome [16]: inactive
outcome [17]: inactive
outcome [18]: inactive
outcome [10]: inactive

COP(=S)(OC)Oc1ccc(SC)c(C)c1
AC50 [11]: 27.3 µM (active)
AC50 [4]: 59 µM (active)
AC50 [12]: 8.43 µM (active)
AC50 [6]: 26.8 µM (active)
AC50 [7]: 34.2 µM (active)
AC50 [8]: 35.8 µM (active)
outcome [13]: inactive
outcome [14]: inactive
outcome [15]: inactive
outcome [19]: inactive
outcome [17]: inactive
outcome [18]: inactive
outcome [10]: inactive
outcome [1]: inactive
outcome [2]: inactive

CCCN(CCOc1c(Cl)cc(Cl)cc1Cl)C(=O)n1ccnc1
outcome [11]: inactive
outcome [4]: inactive
outcome [5]: inactive
outcome [6]: inactive
AC50 [7]: 16.6 µM (active)
AC50 [8]: 20.4 µM (active)
outcome [13]: inactive
outcome [14]: inactive
outcome [19]: inactive
outcome [9]: inactive
outcome [17]: inactive
outcome [18]: inactive
outcome [10]: inactive
AC50 [1]: 76.5 µM (active)
AC50 [2]: 50 µM (active)

C[C@H]1[C@H](c2ccc(Cl)cc2)SC(=O)N1C(=O)NC1CCCCC1
outcome [1]: inactive
outcome [2]: inactive

CCN(CC)C(=O)SCc1ccc(Cl)cc1
AC50 [1]: 50 µM (active)
outcome [2]: inactive

N#Cc1c(Cl)c(Cl)c(Cl)c(C#N)c1Cl
outcome [1]: inactive
outcome [2]: inactive

CCOC1Oc2ccc(OS(C)(=O)=O)cc2C1(C)C (centres undefined)
outcome [1]: inactive
outcome [2]: inactive

CCCN(CCC)c1c([N+](=O)[O-])cc(C(F)(F)F)cc1[N+](=O)[O-]
outcome [11]: inactive
outcome [3]: inactive
AC50 [4]: 69.9 µM (active)
outcome [5]: inactive
AC50 [12]: 18.8 µM (active)
AC50 [6]: 100 µM (active)
outcome [7]: inactive
outcome [8]: inactive
outcome [13]: inactive
outcome [19]: inactive
outcome [9]: inactive
outcome [18]: inactive
outcome [1]: inactive
outcome [2]: inactive
